Format in all cases: functional
In assay [1] the target is Solute carrier family 2, facilitated glucose transporter member 1 (Homo sapiens) (UniProt P11166). In words: ST_JUDE_LEISH: Cytotoxicity at 2uM final concentration against transgenic Leishmania Mexicana promastigotes LmGLUT1 that are glucose transport deficient and complemented with the human glucose transporter GLUT1. Activity is measured by DNA content using SYBR green in vitro.

Assay [2] addresses Hexose transporter 1 (Plasmodium falciparum) (UniProt O97467). Description: ST_JUDE_LEISH: Cytotoxicity at 2uM final concentration against transgenic Leishmania Mexicana promastigotes LmPfHT that are glucose transport deficient and complemented with the Plasmodium falciparum hexose transporter. Activity is measured by DNA content using SYBR green in vitro.
For assay [3], the target named is Glucose transporter (Leishmania mexicana) (UniProt O61059). In words: ST_JUDE_LEISH: Cytotoxicity at 2uM final concentration against transgenic Leishmania Mexicana promastigotes LmGT2 that are glucose transport deficient and complemented with the L. Mexicana glucose transporter 2. Activity is measured by DNA content using SYBR green in vitro.

Structures are written as SMILES.

Solute carrier family 2, facilitated glucose transporter member 1 (Homo sapiens), sequence (P11166 whole entry): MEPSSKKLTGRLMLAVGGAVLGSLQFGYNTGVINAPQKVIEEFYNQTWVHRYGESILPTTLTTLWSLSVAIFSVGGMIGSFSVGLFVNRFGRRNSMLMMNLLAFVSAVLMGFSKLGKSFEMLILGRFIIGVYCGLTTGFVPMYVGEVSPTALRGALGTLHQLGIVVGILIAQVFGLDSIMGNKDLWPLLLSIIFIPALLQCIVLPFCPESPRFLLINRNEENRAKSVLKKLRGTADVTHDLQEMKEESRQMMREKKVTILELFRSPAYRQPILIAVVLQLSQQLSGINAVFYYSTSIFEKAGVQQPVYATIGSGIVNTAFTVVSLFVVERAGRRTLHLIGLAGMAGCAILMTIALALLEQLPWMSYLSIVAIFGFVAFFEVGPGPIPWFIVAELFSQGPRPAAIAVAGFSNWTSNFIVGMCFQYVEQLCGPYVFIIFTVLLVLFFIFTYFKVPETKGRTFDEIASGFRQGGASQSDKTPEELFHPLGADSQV

In general, inhibition refers to the drop in the measured response relative to a control, in per cent. For `COc1cc(C)nc2ccc(NC(=O)Nc3ccccc3[N+](=O)[O-])cc12`, the figures for the inhibition in assay [1], in assay [2] and in assay [3] were 2.28%, 0.56% and 1.8%, respectively.
For `O=c1cc(NCCCNCc2scc3c(Cl)cc(C(F)(F)F)nc23)[nH]c2ccccc12` the same measures were 2.13%, 2.43% and 3.05%.
In the same order, the values of `CN(C)CCOc1ccc(/C(=C(/CCCn2ccnc2)c2ccccc2)c2ccc(O)cc2)cc1` are 4.25%, 6.01% and 5.69%.
For `CN(C)CCCNc1ncnc2c1[nH]c1ccc(Cl)cc12` the same measures were 1.91%, 3.62% and 1.6%.
For `CN(C)c1ccc(-c2nnc(Sc3ccc(C#N)c([N+](=O)[O-])c3)n2Cc2ccco2)cc1`, the inhibition came to 3.82% in assay [1], 2.83% in assay [2] and 0.63% in assay [3].
For `CN(C)Cc1ccc(-c2cccc(Nc3nccc(NCC(O)c4ccccc4)n3)c2)cc1` (stereo not drawn) the same measures were 0.75%, 1.38% and 0.25%.
For `Cc1cc(N(C)CCCN(C)C)nc(Nc2ccc(Cl)cc2)n1` the same measures were -1.04%, 1.73% and -0.32%.
For `OCCN1CCN(c2nc(Nc3cccc(F)c3)c3cnn(-c4ccccc4)c3n2)CC1` the same measures were 3.91%, 0.94% and -2.4%.
Regarding `CNCCCNc1ccnc2cc(Cl)ccc12`, the inhibition in assay [1] came to 3.07%; in assay [2], 4.53%; in assay [3] it was 5.03%.
As to `O=C(Cn1c(CCc2cccc(F)c2F)nc(=O)c2ccccc21)N(CCCN1CCCC1)Cc1ccc(-c2ccc(C(F)(F)F)cc2)cc1`, the inhibition is 8.01% in assay [1], 7.63% in assay [2] and 9.22% in assay [3].
In the same order, the values of `Cn1cnc2c(SCc3ccc(OCc4ccccc4)cc3)ncnc21` are 2.71%, 4.19% and 6.37%.
As to `O=C(Nc1cccc(CN2CCN(C(=O)c3cccc(F)c3)CC2)c1)c1ccco1`, the inhibition amounted to 2.27% in assay [1], 2.31% in assay [2] and 0.61% in assay [3].
For `O=C(C=Cc1ccc(Cl)c(Cl)c1)NCCCCCN1CCCC(CCCNS(=O)(=O)c2cccc(C(F)(F)F)c2)C1` (stereo not drawn) the same measures were 0.93%, -0.07% and 2.4%.
In the same order, the values of `COc1ccc2nc3cc(Cl)ccc3c(NCc3ccccc3)c2c1` are 2.39%, 2.92% and -0.49%.
`CN1CCN(c2ccnc3cc4c(cc23)N(C(=O)Nc2ccc3c(c2)CCCC3=O)CC4)CC1`: the inhibition in assay [1] amounted to 1.37%; in assay [2], 1.56%; in assay [3], 0.75%.
For `COc1ccc(NC(=O)[C@H](Cc2ccccc2)Nc2cc(C)nc(NCCc3ccccn3)n2)cc1` the same measures were 4.73%, 5.3% and -0.86%.
For `N#Cc1ccc(N2CCN(Cc3ccc(-c4ccc(-c5nc6ccccc6[nH]5)s4)cc3)CC2)nc1` the same measures were 6.79%, 6.18% and 2.59%.
Take `O=C(Nc1ccc2oc(-c3ccc(Cl)cc3Cl)nc2c1)c1ccc([N+](=O)[O-])o1`: the inhibition is 88.9% in assay [1], 54.3% in assay [2] and 11% in assay [3].
Turning to `CC1CC(NCCCNc2cc(=O)c3ccccc3[nH]2)c2c(Cl)c(Cl)cc(Cl)c21` (stereo not drawn), the inhibition worked out at 5.21% in assay [1], 3.08% in assay [2] and 1.22% in assay [3].
As to `COCCN1CCN(Cc2cccc(-c3ccc(-c4nc5ccccc5[nH]4)cc3)c2)CC1`, the inhibition in assay [1] is 0.45%; in assay [2], -3.13%; in assay [3] it was -1.36%.
For `COc1ccccc1N1CCN(CCCCN(C(=O)Nc2cccc(Cl)c2)C(=O)Nc2cccc(Cl)c2)CC1` the same measures were 10.6%, 8.66% and 10.6%.
For `COc1ccc2c(N/N=C/c3cccc([N+](=O)[O-])c3)cc(C)nc2c1` the same measures were 1.12%, 4.05% and 0.63%.
For `O=C(/C=C/c1ccc(Cl)c(Cl)c1)N1CCN(C(=O)Nc2cccc(C(F)(F)F)c2)CC1` the same measures were 5.23%, 4.67% and 2.79%.
Regarding `Cc1cccn2c(=O)c3cc(C(=O)NCCN4CCOCC4)c(=N)n(CCc4ccccc4)c3nc12`, the inhibition was -0.34% in assay [1], 2.09% in assay [2] and 0.41% in assay [3].
In the same order, the values of `CCCCn1c(Sc2ccc(C#N)c([N+](=O)[O-])c2)nnc1-c1cc(OC)cc(OC)c1` are 0.5%, 3.21% and 0.45%.
In the same order, the values of `COc1cc(-c2cc3cc(Cl)c(Cl)cc3[nH]2)ccc1C(=O)NC1CCN(Cc2ccccc2)CC1` are 4.58%, 2.67% and 3.54%.
Take `COc1ccc2nccc([C@@H](O)CN3CCC(NCc4nc5cc(F)cc(F)c5[nH]4)CC3)c2c1`: the inhibition in assay [1] was 3.31%; in assay [2], 4.04%; in assay [3], -0.63%.
For `C[C@H]1CN(Cc2cccc(-c3cc(CNC(=O)c4cccc(CN5CCN(C/C=C/c6ccccc6)CC5)c4)ccc3F)c2)CCN1` the same measures were 11.6%, 10.6% and 12.7%.
On to `Cc1nn(CC(O)Cn2c3ccc(Br)cc3c3cc(Br)ccc32)c(C)c1Br` (stereo not drawn), for which the inhibition in assay [1] is -0.46%; in assay [2], -3.23%; in assay [3] it was -0.3%.
In the same order, the values of `Cc1cc(-c2nc3ccc(C(=O)NCc4ccccc4)cc3n2C2CCN(C(=O)c3ccc(-c4ccccc4)cc3)CC2)ccn1` are 1.02%, -0.07% and 1.94%.
For `Cc1cc(O)nc(NC#N)n1` the same measures were 2.54%, 3.15% and 2.82%.
With `COc1cc2nc(NCCN3CCOCC3)n3nc(-c4ccccc4)nc3c2cc1OC`, the inhibition stood at 8.12% in assay [1], 6.56% in assay [2] and 5.62% in assay [3].
With `CN(C)S(=O)(=O)n1ccc2c3c(N)nc(N)nc3ccc21`, the inhibition in assay [1] amounted to 44.3%; in assay [2] it was 46.3%; in assay [3], 29.3%.
For `CS(=O)(=O)c1ccc(Nc2ncc(-c3ccc(S(C)(=O)=O)cc3)c(OCC(F)(F)F)n2)cc1` the same measures were 4.36%, 0.18% and 3.17%.
In the same order, the values of `CCOc1ccc(C2CCN(CCN3CCC(NC(=O)c4ccc(-c5ccc(C(F)(F)F)cc5)cc4)CC3)CC2)c(OCC2CC2)c1` are 3.99%, 3% and 2.81%.
In the same order, the values of `CCCn1c(O)nnc1SCC(=O)Nc1cc(Cl)ccc1Cl` are -1.37%, -0.49% and -0.21%.
With `COC(=O)c1ccc(CCC(C)NCC(O)c2cccc(C(F)(F)F)c2)cc1` (stereo not drawn), the inhibition in assay [1] came to 0.8%; in assay [2], 0.12%; in assay [3], 3.23%.
For `Clc1ccc2c(NN=Cc3ccco3)ccnc2c1` the same measures were 3.59%, 3.49% and 0.47%.
As to `CN(C)CCCOc1ccc(CNCc2cccc(Oc3ccc(Cl)cc3)c2)cc1`, the inhibition in assay [1] worked out at 6.24%; in assay [2] it was 2.32%; in assay [3] it was 3.82%.
Consider `S=C(Nc1ccc(Cl)cc1)Nc1ccc(Nc2ccccc2)cc1`, for which the inhibition was determined as 6.97% in assay [1], 5.37% in assay [2] and 5% in assay [3].
For `CC(=O)c1ccc2c(c1)C(NC(=O)c1cccc(Cl)c1Cl)C(CO)C(C)(C)O2` (stereo not drawn) the same measures were 1.76%, 3.84% and -1.69%.
In the same order, the values of `CCCCN(C)CC#Cc1ccc(-c2ccc3[nH]c(C)c(Br)c(=O)c3c2)cn1` are 6.4%, 7.74% and 8.6%.
For `CNC(=O)COC(=O)c1c2c(nc3ccccc13)C(=Cc1ccc3c(c1)OCO3)CCC2` the same measures were 1.88%, -1.19% and 0.04%.
In the case of `NCc1ccc(CNCc2cccc(-c3ccc(-c4nc5ccccc5[nH]4)cc3)c2)cc1`, the inhibition is 13.5% in assay [1], 11.8% in assay [2] and 12.4% in assay [3].
Turning to `CC(C)CCN(Cc1cncn1Cc1ccccc1F)C(=O)c1cncc(-c2ccccc2)c1`, the inhibition was found to be 2.26% in assay [1], 5.35% in assay [2] and 3.59% in assay [3].
For the compound `CCNC[C@H]1CCCN1CCOc1ccc(-n2cnc3cc(-c4ccc(Cl)cc4)sc3c2=O)cc1OC`, the inhibition is -0.44% in assay [1], -1.99% in assay [2] and -2.28% in assay [3].

These data come from ChEMBL document CHEMBL3433997, “St. Jude Leishmania screening dataset” (2016).
